Inconclusive results are not listed. Where a call stands in place of a potency, no number is given. Activity calls are given as the source filed them. Calls come from the whole dose curve; as a rule, active = well fitted inhibition curve with a large enough effect; inconclusive = small, poorly fitted or top-dose-only effect; inactive = flat fitted curve, though single readings scatter.
Tested on: KB-3-1
Test: Cytotoxic Profiling of Annotated Libraries Using Quantitative High-Throughput Screening (AID 1296008); note: nearly all actives have a fitted effect of over 60% in size
Details: Five cell lines viability, CellTiter-Glo ATP luminescence, 48-72 h; max response: active compounds read low
Summary of the method: (§1)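 Cells exposed to compounds for 48 or 72 hr at 37 degrees Celsius. Viability read as ATP-coupled luminescence with CellTiter-Glo after 10 min at room temperature.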
Potency is the fitted concentration of half-maximal effect.

Row | Compound | max response | outcome
1 | COc1c(C)c(OCC=C(C)C)cc2c1CNC2=O | -3.05% (inactive) | 
2 | CC(C)=CCC/C(C)=C/CO[C@@H]1O[C@H](CO[C@@H]2O[C@@H](CO)[C@H](O)[C@H]2O)[C@@H](O)[C@H](O)[C@H]1O |  | inactive
3 | COc1cnc(-c2ccc(Cn3c(CC(C)(C)C(=O)O)c(SC(C)(C)C)c4cc(OC[C@@H]5Cc6ccccc6N5C(C)=O)ccc43)cc2)nc1 | -12.4% (inactive) | 
4 | O=C(OCC1=CC(Cl)C(O)C(OC(=O)c2ccccc2)C1O)c1ccccc1 (stereo unspecified) |  | inactive
5 | CC12CC(O)C(O)C=C1c1cc(O)cc(O)c1C(=O)O2 (stereo unspecified) |  | inactive
6 | COc1ccc(C2(O)c3ccccc3NC(=O)C2OC)cc1 (stereo unspecified) | 5.23% (inactive) | 
7 | C=C(C)C(O)COc1ccc(CC(=O)O)cc1 (stereo unspecified) |  | inactive
8 | CN1CCc2cc(Cl)c(O)cc2[C@@H](c2cccc3c2OCC3)C1 | -4.72% (inactive) | 
9 | CC1(CO)CC(O)C2(C)CCC3(C)C(=CCC4C5(C=O)CCC(OC6OC(C(=O)O)C(O)C(O)C6OC6OC(C(=O)O)C(O)C(O)C6O)C(C)(C)C5CCC43C)C2C1 (stereo unspecified) |  | inactive
10 | O=C(O)c1ccnc2cc(-c3nc4ccccc4n3CCN3CCCCC3)sc12 | 2.06% (inactive) | 
11 | CC1(C)CC[C@]2(C(=O)O)CC[C@]3(C)C(=CCC4[C@@]5(C)CC[C@H](O[C@@H]6O[C@H](C(=O)O)[C@@H](O)[C@H](O[C@@H]7O[C@H](CO)[C@H](O)[C@H](O)[C@H]7O)[C@H]6O[C@@H]6O[C@H](CO)[C@@H](O)[C@H](O)[C@H]6O)C(C)(C)C5CC[C@]43C)[C@@H]2C1 (stereo partly specified) |  | inactive
12 | C[C@@H]1O[C@@H](O[C@H]2[C@H](OC(=O)[C@]34CCC(C)(C)C[C@H]3C3=CCC5[C@@]6(C)C[C@@H](O)[C@@H](O[C@@H]7O[C@H](CO)[C@@H](O)[C@H](O)[C@H]7O)[C@@](C)(CO)C6[C@H](O)C[C@@]5(C)[C@]3(C)CC4)OC[C@H](O)[C@@H]2O)[C@H](O)[C@H](O[C@@H]2OC[C@](O)(CO)[C@H]2O)[C@H]1O[C@@H]1OC[C@@H](O)[C@H](O[C@H]2O[C@H](C)[C@@H](O)[C@H](O)[C@@H]2O)[C@H]1O (stereo partly specified) |  | inactive
13 | CCC(C)/C=C(C)/C=C/C1=CC2=C(Cl)C(=O)C(C)(OC(C)=O)C(=O)C2=CN1C(CC(=O)O)C(=O)O (stereo unspecified) | 7.58% (inactive) | 
14 | COc1cc(/C=C/C(=O)OCC2OC(OC3(CO)OC(CO)C(O)C3O)C(O)C(O)C2O)ccc1O (stereo unspecified) |  | inactive
15 | O=C(O)[C@H](Cc1ccccc1)Oc1ccc(-c2ccccc2)cc1 |  | inactive
16 | CN1CCN(C2=Nc3ccccc3Nc3ccc(O)cc32)CC1 |  | inactive
17 | CCNC(=O)OC1CCN(c2nncc3cc(OC)c(OC)cc23)CC1 |  | inactive

Tested on: NIH3T3
Test: as above
Details: Five cell lines viability, CellTiter-Glo ATP luminescence, 48-72 h; max response: active compounds read low
Summary of the method: as §1

Row | Compound | outcome | Potency | max response
18 | CC[C@@H]1[C@H]2CCCCN3C(=O)C[C@H]([C@@H]4[C@H]1OC(=O)[C@H]4C)[C@@H]23 | inactive |  | 
19 | Oc1ccc2c(-c3c(-c4ccccn4)nn4c3CCC4)ccnc2c1 |  | 13 µM (active) | 
20 | CC1(C)CCCC2(C)c3c4c(c(=O)oc(=O)c3=CCC12)=CCC1C(C)(C)CCCC41C (stereo unspecified) | inactive |  | 
21 | C[C@H]1[C@H](C)CC[C@]2(C(=O)O)CC[C@]3(C(=O)O)C(=CCC4[C@@]5(C)CC[C@H](O[C@@H]6O[C@@H](C)[C@H](O)[C@@H](O)[C@H]6O)C(C)(C)C5CC[C@]43C)[C@H]12 (stereo partly specified) |  |  | 4.82% (inactive)
22 | CCC(C)C(=O)O[C@H]1C[C@](C)(O)[C@]23OC(C)(C)[C@H](C[C@H](OC(=O)c4ccccc4)[C@]2(COC(C)=O)[C@H]1OC(=O)C(C)CC)[C@H]3OC(C)=O (stereo partly specified) |  |  | 4.39% (inactive)
23 | CC(C)=C1CC2C(CCC2(C)O)C(C)(O)CC1=O (stereo unspecified) | inactive |  | 
24 | CC(=O)c1[nH]cc(CCC(=O)O)c1CC(=O)O |  |  | -3.85% (inactive)
25 | CC(=O)O[C@@H]1[C@@H](O)[C@H](C)O[C@@H](O[C@H]2[C@@H]3C=CO[C@@H](O[C@@H]4O[C@H](CO)[C@@H](O)[C@H](O)[C@H]4OC(C)=O)[C@@H]3[C@@]3(CO)O[C@@H]23)[C@@H]1OC(=O)/C=C/c1ccc(O)cc1 | inactive |  | 
26 | CC(=O)OC1C(O)C(C)(O)C(/C=C/C(=O)O)C2(C)CCCC(C)(C)C12 (stereo unspecified) | inactive |  | 
27 | C=C(CO)C(=O)O[C@H]1C[C@@]23O[C@@H]2CC/C(=C/[C@H]2OC(=O)C(=C)[C@H]12)CO[C@H]3O |  |  | 2.84% (inactive)
28 | CC(C)C1CCC(CO)=CC1/C=C(\CO)C(=O)OCC1(O)CCC(C(C)C)C2C=C(C(=O)O)COC(=O)C21 (stereo unspecified) |  |  | -0.853% (inactive)
29 | O=C(/C=C/c1ccc(O)cc1)OC[C@@]1(O)C=C[C@@H]2C(C(=O)O)=CO[C@@H](O[C@@H]3O[C@H](CO)[C@@H](O)[C@H](O)[C@H]3O)[C@@H]21 |  |  | 2.82% (inactive)
30 | C=C1C(=O)O[C@@H]2/C=C(\C)CC/C=C(\C(=O)O[C@@H]3O[C@H](CO)[C@@H](O)[C@H](O)[C@H]3O)CC[C@@H]12 |  |  | -22.6% (inactive)
31 | C=C[C@H]1[C@H](O[C@@H]2O[C@H](CO)[C@@H](O)[C@H](OC(=O)/C=C/c3ccc(O)c(OC)c3)[C@H]2O)OC=C2C(=O)OCC[C@]21O | inactive |  | 
32 | C[C@@H]1O[C@@H](O[C@H]2[C@H](OC(=O)[C@]34CCC(C)(C)C[C@H]3C3=CCC5[C@@]6(C)CC[C@H](O[C@@H]7O[C@H](CO[C@@H]8OC[C@H](O)[C@H](O)[C@H]8O)[C@@H](O)[C@H](O)[C@H]7O)C(C)(C)C6CC[C@@]5(C)[C@]3(C)C[C@H]4O)OC[C@@H](O)[C@@H]2O)[C@H](O)[C@H](O[C@@H]2OC[C@](O)(CO)[C@H]2O)[C@H]1O[C@@H]1OC[C@H](O)[C@H](O[C@@H]2OC[C@@H](O)[C@H](O)[C@H]2O)[C@H]1O (stereo partly specified) |  |  | -2.23% (inactive)
33 | C=CCc1ccc(O[C@@H]2O[C@H](CO)[C@@H](O)[C@H](O)[C@H]2O)c(O[C@@H]2O[C@H](CO)[C@@H](O)[C@H](O)[C@H]2O)c1 | inactive |  | 
34 | C=C1CC2C(C)(CCC(=O)O)C(C(C)(C)O)CCC2(C)C2(C(=O)OC)C(=O)C(C)(O)C(=O)C12C (stereo unspecified) |  |  | 0.874% (inactive)
35 | CC[C@H](C)[C@H](NC(=O)[C@H](Cc1ccc(O)cc1)NC(=O)[C@@H](N)C(C)C)C(=O)N[C@@H](Cc1cnc[nH]1)C(=O)N1CCC[C@H]1C(=O)N[C@@H](Cc1ccccc1)C(=O)O | inactive |  | 
36 | CC(=O)O[C@@H](C[C@@H]1C=C(C)C(=O)O1)[C@H](C)[C@H]1CCC2[C@@]3(C)CC[C@H](O[C@@H]4O[C@H](CO)[C@@H](O)[C@H](O)[C@H]4O[C@@H]4O[C@@H](C)[C@H](O)[C@@H](O)[C@H]4O)C(C)(C)C3CC[C@@]2(C)[C@@]12COC(=O)C2 (stereo partly specified) | inactive |  | 
37 | C/C=C1\[C@H](O[C@@H]2O[C@H](CO)[C@@H](O)[C@H](O)[C@H]2O)OC=C(C(=O)OCCc2ccc(O)cc2)[C@H]1CC(=O)OCCc1ccc(O)cc1 |  |  | -3.77% (inactive)

Row | Compound | outcome | Potency | max response
38 | C=C1CC/C=C(/CO)C(=O)C[C@@H]2[C@@H]1C[C@@]2(C)COC(C)=O | inactive |  | 
39 | C=C1CC[C@@H]2[C@](C)(CO)[C@H](O[C@@H]3O[C@H](CO)[C@@H](O)[C@H](O)[C@H]3O)CC[C@@]2(C)[C@@H]1C/C=C1/C(=O)OC[C@H]1O |  |  | -0.313% (inactive)
40 | COc1c(C)c(OCC=C(C)C)cc2c1CNC2=O |  |  | -2.21% (inactive)
41 | CC(C)=CCC/C(C)=C/CO[C@@H]1O[C@H](CO[C@@H]2O[C@@H](CO)[C@H](O)[C@H]2O)[C@@H](O)[C@H](O)[C@H]1O | inactive |  | 
42 | COc1cnc(-c2ccc(Cn3c(CC(C)(C)C(=O)O)c(SC(C)(C)C)c4cc(OC[C@@H]5Cc6ccccc6N5C(C)=O)ccc43)cc2)nc1 |  |  | -14.7% (inactive)
43 | O=C(OCC1=CC(Cl)C(O)C(OC(=O)c2ccccc2)C1O)c1ccccc1 (stereo unspecified) |  |  | 1.71% (inactive)
44 | CC12CC(O)C(O)C=C1c1cc(O)cc(O)c1C(=O)O2 (stereo unspecified) | inactive |  | 
45 | COc1ccc(C2(O)c3ccccc3NC(=O)C2OC)cc1 (stereo unspecified) | inactive |  | 
46 | C=C(C)C(O)COc1ccc(CC(=O)O)cc1 (stereo unspecified) | inactive |  | 
47 | CN1CCc2cc(Cl)c(O)cc2[C@@H](c2cccc3c2OCC3)C1 | inactive |  | 
48 | CC1(CO)CC(O)C2(C)CCC3(C)C(=CCC4C5(C=O)CCC(OC6OC(C(=O)O)C(O)C(O)C6OC6OC(C(=O)O)C(O)C(O)C6O)C(C)(C)C5CCC43C)C2C1 (stereo unspecified) | inactive |  | 
49 | O=C(O)c1ccnc2cc(-c3nc4ccccc4n3CCN3CCCCC3)sc12 | inactive |  | 
50 | CC1(C)CC[C@]2(C(=O)O)CC[C@]3(C)C(=CCC4[C@@]5(C)CC[C@H](O[C@@H]6O[C@H](C(=O)O)[C@@H](O)[C@H](O[C@@H]7O[C@H](CO)[C@H](O)[C@H](O)[C@H]7O)[C@H]6O[C@@H]6O[C@H](CO)[C@@H](O)[C@H](O)[C@H]6O)C(C)(C)C5CC[C@]43C)[C@@H]2C1 (stereo partly specified) | inactive |  | 
51 | C[C@@H]1O[C@@H](O[C@H]2[C@H](OC(=O)[C@]34CCC(C)(C)C[C@H]3C3=CCC5[C@@]6(C)C[C@@H](O)[C@@H](O[C@@H]7O[C@H](CO)[C@@H](O)[C@H](O)[C@H]7O)[C@@](C)(CO)C6[C@H](O)C[C@@]5(C)[C@]3(C)CC4)OC[C@H](O)[C@@H]2O)[C@H](O)[C@H](O[C@@H]2OC[C@](O)(CO)[C@H]2O)[C@H]1O[C@@H]1OC[C@@H](O)[C@H](O[C@H]2O[C@H](C)[C@@H](O)[C@H](O)[C@@H]2O)[C@H]1O (stereo partly specified) | inactive |  | 
52 | CCC(C)/C=C(C)/C=C/C1=CC2=C(Cl)C(=O)C(C)(OC(C)=O)C(=O)C2=CN1C(CC(=O)O)C(=O)O (stereo unspecified) |  |  | -16.9% (inactive)
53 | COc1cc(/C=C/C(=O)OCC2OC(OC3(CO)OC(CO)C(O)C3O)C(O)C(O)C2O)ccc1O (stereo unspecified) | inactive |  | 
54 | O=C(O)[C@H](Cc1ccccc1)Oc1ccc(-c2ccccc2)cc1 | inactive |  | 
55 | CN1CCN(C2=Nc3ccccc3Nc3ccc(O)cc32)CC1 |  |  | 4.15% (inactive)
56 | CCNC(=O)OC1CCN(c2nncc3cc(OC)c(OC)cc23)CC1 | inactive |  | 

Source: PubChem BioAssay (NCATS)
